Results published in PubChem BioAssay.

Test: small-molecule microarray binders of probe aShh, primary screen, biochemical, biotinylated probe, 635/667 nm fluorescence (AID 1114);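 also: probe is biotin-labelled aShh protein from a stem cell growth factor screen; measures binding of labelled protein to compounds printed on the slide; score merges feature fluorescence at 667 nm with signal-to-noise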
Conditions: higher = more signal

Row | SMILES | composite z-score
1 | COc1cc2c(cc1O)C(c1ccc(CN3CCCC3)cc1)N(Cc1cc3c(cc1Br)OCO3)CC2 (stereo not given) | -0.2
2 | CC(C)(C)OC(=O)CC[C@@]1(C(=O)NCC(O)CO)N=C(c2ccc(OCCCO)cc2)O[C@@H]1c1ccccc1CN=[N+]=[N-] (stereo not given in full) | 0.108
3 | Cc1ccc(S[C@]2(C(=O)NCCN3CCOCC3)CC(=O)N(Cc3ccccc3Cl)[C@@H]2c2ccc(CO)cc2I)cc1 | 0.464
4 | CC1CC/C=C\[C@H]2OC34C=CCN(C(C)(C)C)C(=O)[C@H]3N(CCCCCO)C(=O)[C@@H]4C2C(=O)O1 (stereo not given in full) | -0.283
5 | COc1ccc(CCNC(=O)[C@@]2(c3ccc([N+](=O)[O-])cc3)CC(=O)N(C3CCCCC3)[C@@H]2c2ccc(CO)cc2)cc1 | -0.0886
6 | COCCOC(=O)N1C(=O)[C@@]2(c3cc(C#CCNC(N)=O)ccc31)[C@H](C(N)=O)[C@H]1C(=O)O[C@H](c3ccccc3)[C@H](c3ccccc3)N1[C@@H]2c1ccccc1OCCO | -0.0977
7 | COC(=O)[C@@H]1N=C(c2ccc(OCCCO)cc2)O[C@@H]1C | 0.233
8 | O=C(c1ccccc1)N1C(=O)[C@]2(Cc3ccccc31)N=C(c1ccc(OCCCO)cc1)O[C@@H]2c1ccccc1 | 0.108
9 | O=C(NCCN1CCOCC1)[C@@H]1c2ccccc2C(=O)N(C2Cc3ccccc3C2)[C@H]1c1ccc(CO)cc1 | -0.13
10 | CCCCC(CC)C(O)C1C=CC2C(=O)N(C)C(=O)C2N1Nc1ccccc1 (stereo not given) | 0.0181
11 | CC[C@@H]1C=C(C(=O)O)[C@H](c2ccc(C#N)cc2)N1S(=O)(=O)c1ccc(C)cc1 | -0.0324
12 | [N-]=[N+]=Nc1ccccc1C[C@@]1(C(N)=O)N=C(c2ccc(OCCCO)cc2)O[C@@H]1c1ccccc1N=[N+]=[N-] | 0.0948
13 | C=CC[C@@H](OC(=O)Nc1ccc(SC)cc1)c1ccc(O)c(F)c1 | 0.42
14 | CS(=O)(=O)CCOC(=O)C1=CC(c2ccc(CO)cc2)=CC(C2CC2)N(Cc2sc3ccccc3c2Cl)C=C1C(=O)OCCS(C)(=O)=O (stereo not given) | 0.199
15 | CCOC(=O)C[C@H]1[C@H](OC(=O)c2ccccc2-c2ccccc2)[C@@H](NC(=O)c2ccc3ccccc3n2)c2cc(OCCCO)ccc2N1C(=O)Cc1ccc(OC)cc1 | -0.182
16 | CCOC(=O)C1=C[C@@H](C(C)(C)C)N(S(=O)(=O)c2ccc(C)cc2)[C@H]1c1cccc2ccccc12 | -0.156
17 | Cc1ccc(S[C@]2(C(=O)O)CC(=O)N(C3CCCCC3)[C@@H]2c2ccc(CO)cc2I)cc1 | 0.351
18 | COc1ccc([Si](C)(C)[C@@H]2[C@@H](CCO)O[C@]3(C(=O)N(Cc4ccccc4)c4ccc(N5C(=O)c6cccc7cccc5c67)cc43)[C@H]2C)cc1 | -0.237
19 | O=C(Cc1ccccc1)[C@H]1C2C=CCCC(c3ccccc3)=C2CN1Cc1ccccc1 (stereo not given in full) | -0.124
20 | COc1ccccc1CN1C(=O)c2ccccc2[C@](Cc2ccccc2I)(C(=O)O)[C@@H]1c1ccc(CO)cc1 | 0.336
21 | Cc1cc(C)c(C(O)C2C=CC3C(=O)N(c4ccccc4)C(=O)C3N2Nc2ccccc2F)c(C)c1 (stereo not given) | 0.282
22 | CN(C)c1ccc(C(O)C2C=CC3C(=O)NC(=O)C3N2Nc2ccccn2)cc1 (stereo not given) | -0.154
23 | C[N+](C)(C)CCCC[C@@H]1NC(=O)[C@@H]2C[C@H](C(=O)NCCCCCCN)[C@H](c3cccc(OCCO)c3)N2C1=O | 1.45
24 | CCN(CC)c1ccc(N2CC=CC34O[C@@H]5/C=C\CCCOC(=O)C5[C@H]3C(=O)N(C(C)CO)[C@@H]4C2=O)cc1 (stereo not given in full) | 0.297
25 | CCCCC=C[C@@H](NC(=O)OCc1ccccc1Cl)c1ccccc1 | 1.97
26 | CCCN1C(=O)[C@]2(Cc3ccccc31)N=C(c1ccc(OCCCO)cc1)O[C@@H]2c1ccccc1 | 1.17
27 | C=CCNC(=O)[C@H]1[C@@H]2C(=O)O[C@@H](c3ccccc3)[C@@H](c3ccccc3)N2[C@@H](c2ccccc2OCCO)[C@]12C(=O)N(C(=O)OCCOC)c1ccc(C#CC3(O)CCCCCC3)cc12 | 0.176
28 | CN1C(=O)C2C=CC(C(O)c3cccn3C)N(Nc3ccc([N+](=O)[O-])cc3[N+](=O)[O-])C2C1=O (stereo not given) | 0.496
29 | CCCCC(CC)C(O)C1C=CC2C(=O)N(c3ccccc3)C(=O)C2N1Nc1ccccc1F (stereo not given) | 0.341
30 | COCCOC(=O)N1C(=O)[C@@]2(c3ccccc31)[C@H](C(=O)NC[C@H](O)c1ccccc1)[C@H]1C(=O)O[C@H](c3ccccc3)[C@H](c3ccccc3)N1[C@@H]2c1ccc(O)cc1 | 0.209

Test: small-molecule microarray binders of probe aNog, primary screen, biochemical, biotinylated probe, 635/667 nm fluorescence (AID 1115);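 also: probe is biotinylated aNog protein used at 0.15 µg/mL for 1 h at 4 C; z-score combines 667 nm fluorescence of each spot with its signal to noise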
Conditions: higher = more signal

Row | SMILES | composite z-score
31 | CCCNC(=O)[C@@H]1c2ccccc2C(=O)N(Cc2ccc(OC(F)(F)F)cc2)[C@H]1c1ccc(CO)cc1 | 0.0303
32 | O=C1OCCC=C[C@H]2OC34C=CCN(Cn5nnc6ccccc65)C(=O)[C@H]3N(CCCO)C(=O)[C@@H]4C12 (stereo not given in full) | -0.527
33 | CCOC(=O)C[C@H]1[C@H](OC(=O)c2ccc(-c3ccccc3)cc2)[C@@H](NC(=O)CC(C)C)c2cc(OCCCO)ccc2N1C(=O)c1ccc2ccccc2n1 | 0.39
34 | COCCOC(=O)N1C(=O)[C@@]2(c3cc(C#CC4=CCCCC4)ccc31)[C@H](c1ccccc1OCCO)N1[C@H](c3ccccc3)[C@H](c3ccccc3)OC(=O)[C@H]1[C@@H]2C(=O)NC[C@H](O)c1ccccc1 | -0.939
35 | COCCCNC(=O)[C@@]1(Sc2ccc(C)cc2)CC(=O)N(C2Cc3ccccc3C2)[C@@H]1c1ccc(CO)cc1 | 0.551
36 | COc1cc2c(cc1O)C(c1ccc(CN3CCCC3)cc1)N(Cc1cc3c(cc1Br)OCO3)CC2 (stereo not given) | 0.114
37 | CC(C)(C)OC(=O)CC[C@@]1(C(=O)NCC(O)CO)N=C(c2ccc(OCCCO)cc2)O[C@@H]1c1ccccc1CN=[N+]=[N-] (stereo not given in full) | 0.72
38 | Cc1ccc(S[C@]2(C(=O)NCCN3CCOCC3)CC(=O)N(Cc3ccccc3Cl)[C@@H]2c2ccc(CO)cc2I)cc1 | 2.2
39 | CC1CC/C=C\[C@H]2OC34C=CCN(C(C)(C)C)C(=O)[C@H]3N(CCCCCO)C(=O)[C@@H]4C2C(=O)O1 (stereo not given in full) | -0.0105
40 | COc1ccc(CCNC(=O)[C@@]2(c3ccc([N+](=O)[O-])cc3)CC(=O)N(C3CCCCC3)[C@@H]2c2ccc(CO)cc2)cc1 | -0.203
41 | COCCOC(=O)N1C(=O)[C@@]2(c3cc(C#CCNC(N)=O)ccc31)[C@H](C(N)=O)[C@H]1C(=O)O[C@H](c3ccccc3)[C@H](c3ccccc3)N1[C@@H]2c1ccccc1OCCO | -0.288
42 | COC(=O)[C@@H]1N=C(c2ccc(OCCCO)cc2)O[C@@H]1C | -0.356
43 | O=C(c1ccccc1)N1C(=O)[C@]2(Cc3ccccc31)N=C(c1ccc(OCCCO)cc1)O[C@@H]2c1ccccc1 | -0.535
44 | O=C(NCCN1CCOCC1)[C@@H]1c2ccccc2C(=O)N(C2Cc3ccccc3C2)[C@H]1c1ccc(CO)cc1 | -0.447
45 | CCCCC(CC)C(O)C1C=CC2C(=O)N(C)C(=O)C2N1Nc1ccccc1 (stereo not given) | 0.558
46 | CC[C@@H]1C=C(C(=O)O)[C@H](c2ccc(C#N)cc2)N1S(=O)(=O)c1ccc(C)cc1 | 0.598
47 | [N-]=[N+]=Nc1ccccc1C[C@@]1(C(N)=O)N=C(c2ccc(OCCCO)cc2)O[C@@H]1c1ccccc1N=[N+]=[N-] | -0.722
48 | C=CC[C@@H](OC(=O)Nc1ccc(SC)cc1)c1ccc(O)c(F)c1 | -0.036

Row | SMILES | composite z-score
49 | CS(=O)(=O)CCOC(=O)C1=CC(c2ccc(CO)cc2)=CC(C2CC2)N(Cc2sc3ccccc3c2Cl)C=C1C(=O)OCCS(C)(=O)=O (stereo not given) | 0.611
50 | CCOC(=O)C[C@H]1[C@H](OC(=O)c2ccccc2-c2ccccc2)[C@@H](NC(=O)c2ccc3ccccc3n2)c2cc(OCCCO)ccc2N1C(=O)Cc1ccc(OC)cc1 | -0.147
51 | CCOC(=O)C1=C[C@@H](C(C)(C)C)N(S(=O)(=O)c2ccc(C)cc2)[C@H]1c1cccc2ccccc12 | -0.145
52 | Cc1ccc(S[C@]2(C(=O)O)CC(=O)N(C3CCCCC3)[C@@H]2c2ccc(CO)cc2I)cc1 | 1.06
53 | COc1ccc([Si](C)(C)[C@@H]2[C@@H](CCO)O[C@]3(C(=O)N(Cc4ccccc4)c4ccc(N5C(=O)c6cccc7cccc5c67)cc43)[C@H]2C)cc1 | 0.2
54 | O=C(Cc1ccccc1)[C@H]1C2C=CCCC(c3ccccc3)=C2CN1Cc1ccccc1 (stereo not given in full) | 0.0326
55 | COc1ccccc1CN1C(=O)c2ccccc2[C@](Cc2ccccc2I)(C(=O)O)[C@@H]1c1ccc(CO)cc1 | 0.182
56 | Cc1cc(C)c(C(O)C2C=CC3C(=O)N(c4ccccc4)C(=O)C3N2Nc2ccccc2F)c(C)c1 (stereo not given) | 1.32
57 | CN(C)c1ccc(C(O)C2C=CC3C(=O)NC(=O)C3N2Nc2ccccn2)cc1 (stereo not given) | 0.213
58 | C[N+](C)(C)CCCC[C@@H]1NC(=O)[C@@H]2C[C@H](C(=O)NCCCCCCN)[C@H](c3cccc(OCCO)c3)N2C1=O | 0.662
59 | CCN(CC)c1ccc(N2CC=CC34O[C@@H]5/C=C\CCCOC(=O)C5[C@H]3C(=O)N(C(C)CO)[C@@H]4C2=O)cc1 (stereo not given in full) | 0.0073
60 | CCCCC=C[C@@H](NC(=O)OCc1ccccc1Cl)c1ccccc1 | 3.06
61 | CCCN1C(=O)[C@]2(Cc3ccccc31)N=C(c1ccc(OCCCO)cc1)O[C@@H]2c1ccccc1 | 0.401
62 | C=CCNC(=O)[C@H]1[C@@H]2C(=O)O[C@@H](c3ccccc3)[C@@H](c3ccccc3)N2[C@@H](c2ccccc2OCCO)[C@]12C(=O)N(C(=O)OCCOC)c1ccc(C#CC3(O)CCCCCC3)cc12 | -0.168
63 | CN1C(=O)C2C=CC(C(O)c3cccn3C)N(Nc3ccc([N+](=O)[O-])cc3[N+](=O)[O-])C2C1=O (stereo not given) | 0.31
64 | CCCCC(CC)C(O)C1C=CC2C(=O)N(c3ccccc3)C(=O)C2N1Nc1ccccc1F (stereo not given) | 1.1
65 | COCCOC(=O)N1C(=O)[C@@]2(c3ccccc31)[C@H](C(=O)NC[C@H](O)c1ccccc1)[C@H]1C(=O)O[C@H](c3ccccc3)[C@H](c3ccccc3)N1[C@@H]2c1ccc(O)cc1 | 0.39
